HIF-2a block = HIF-2a reporter inhibitors, primary screen, luminescence, 786-0 RCC cells; 786-0 RCC cells HIF-2a reporter, luciferase luminescence, overnight; inhibition, % at 18.8 µM; hit rate 0.72% among 360,000; AID 624352, 2012;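 active = inhibition of the luminescence signal of 40% or more relative to plate controls, in a single-dose primary screen at 18.75 µM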
CF NFkB block = inhibitors of PAF-induced NF-kB signaling, primary screen, cell-based, GFP fluorescence, uHTS; hit rate 0.86% among 360,000; KKLEB NF-kB-GFP reporter, GFP fluorescence overnight; inhibition, % at 5 µM;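 active = at least 50% inhibition at 5 µM, scaled per plate between neutral and stimulator controls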;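 note: PAF is a Pseudomonas aeruginosa culture filtrate used as stimulus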
KKLEB tox = cytotoxicity in KKLEB CF airway cells, primary screen, cytotoxicity control for CF NF-kB inhibitor project, cell-based, uHTS, fluorescence assay plates; KKLEB CF airway cells viability, ATPlite luminescence, overnight; active compounds read low; cells stimulated with P. aeruginosa culture filtrate; activity change (cytotoxicity), % at 5 µM; hit rate 0.36% among 360,000;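 active = corrected activity change at or below -50% at 5 µM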
ABHD5 PLIN5 PPI = ABHD5-PLIN5 interaction inhibitors, primary screen, cell lysate, split luciferase complementation, luminescence. Perilipin-5 (Homo sapiens) + 1-acylglycerol-3-phosphate O-acyltransferase ABHD5 (Homo …. Split G. princeps luciferase complementation, 4 h. inhibition, % at 4 µM. hit rate 0.78% among 360,000;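 active = inhibition above the mean inhibition across every tested compound plus 3 SD, cut at about 22% in these data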
Target sequence (Q00G26 whole entry, looked up): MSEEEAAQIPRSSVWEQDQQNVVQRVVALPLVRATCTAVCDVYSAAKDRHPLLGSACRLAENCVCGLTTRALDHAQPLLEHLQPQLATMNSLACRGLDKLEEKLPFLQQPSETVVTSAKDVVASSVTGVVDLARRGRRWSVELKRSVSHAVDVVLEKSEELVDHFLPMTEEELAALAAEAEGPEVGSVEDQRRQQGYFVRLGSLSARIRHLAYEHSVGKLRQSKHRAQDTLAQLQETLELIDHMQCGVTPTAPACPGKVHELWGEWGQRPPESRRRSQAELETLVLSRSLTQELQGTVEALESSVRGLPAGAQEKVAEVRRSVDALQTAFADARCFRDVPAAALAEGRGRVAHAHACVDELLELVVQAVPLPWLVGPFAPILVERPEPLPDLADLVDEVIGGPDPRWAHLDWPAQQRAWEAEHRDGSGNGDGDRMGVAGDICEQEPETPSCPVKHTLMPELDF
Target sequence (Q8WTS1 whole entry, looked up): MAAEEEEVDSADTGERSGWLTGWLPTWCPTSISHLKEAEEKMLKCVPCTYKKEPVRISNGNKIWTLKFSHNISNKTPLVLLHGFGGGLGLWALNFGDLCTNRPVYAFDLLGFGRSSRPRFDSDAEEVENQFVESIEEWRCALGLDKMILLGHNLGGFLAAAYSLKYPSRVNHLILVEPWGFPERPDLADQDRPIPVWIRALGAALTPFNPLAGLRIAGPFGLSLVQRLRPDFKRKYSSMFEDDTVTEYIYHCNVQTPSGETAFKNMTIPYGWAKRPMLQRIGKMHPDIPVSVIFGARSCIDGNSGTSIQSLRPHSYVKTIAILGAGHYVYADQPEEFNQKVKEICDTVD
MITF TRPM1 inh = inhibitors of MITF-dependent TRPM1 promoter reporter, primary screen, cell-based, SK-MEL-5, single point, luciferase | SK-MEL-5 TRPM1 promoter luciferase, 24 h | inhibition, % at 12.5 µM | hit rate 0.83% among 330,000 | AID 488899, 2010;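 active = mean inhibition across replicates of 60% or more, whatever share of single replicates reaches that level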
Peg3 prom inh-1 = Peg3 promoter-driven luciferase inhibitors, primary screen, cell-based, HeLa, luciferase luminescence | HeLa PEG-Prom luciferase reporter, overnight | inhibition, % at 20 µM | hit rate 1.7% among 360,000 | AID 588405, 2011;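 active = inhibition of at least 50% at 20 µM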
Peg3 prom inh-2 = Peg3 promoter reporter inhibitors, retest, confirmation, cell-based, HeLa, luciferase reporter, single concentration; hit rate 84% among 1,300; shares compounds with Peg3 prom inh-1; HeLa PEG-Prom luciferase reporter, luminescence, overnight; inhibition, % at 20 µM; AID 602417, 2012;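 active = at 20 µM dose, 40% or more inhibition averaged across four replicates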
A number is an active result; n = inactive; u = inconclusive; x = no result given. A selection: hits, their analogues and other compounds. The true share with any hit is near 3.1%.

SMILES	HIF-2a block	CF NFkB block	KKLEB tox	ABHD5 PLIN5 PPI	MITF TRPM1 inh	Peg3 prom inh-1	Peg3 prom inh-2
CCCN(CC(=O)Nc1cc(Cl)cc(Cl)c1)CC(=O)Nc1ccc(F)c(F)c1F	n	n	n	n	n	87	91
CN1CCC(N(C)C(=O)/C=C/c2cn(-c3ccccc3)nc2-c2cccs2)CC1	n	n	n	n	u	77	93
COc1ccc(CCN(C)C2CCCN(C(=O)c3sccc3C)C2)cc1OC (stereo not given)	n	n	n	n	n	n	x
COc1cc(-c2cc(C(=O)Nc3ccc(C)c(S(=O)(=O)N4CCOCC4)c3)c3ccccc3n2)cc(OC)c1OC	n	n	n	n	n	52	n
CCCCSc1nc(O)cc(=O)n1CC	n	n	n	n	n	n	x
CN(C)CCNC(=O)c1sc2nc(-c3ccccc3)cc(C(F)(F)F)c2c1N	n	n	n	n	n	61.0	70.4
CCc1ccc(NC(=O)c2ccc(NC(=O)C3CCCO3)cc2)cc1 (stereo not given)	n	n	n	n	n	n	x
CC(=O)Nc1cccc(Oc2ncnc3scc(-c4ccc(C)cc4)c23)c1	n	n	n	n	n	n	x
COc1ccc(-c2cc(C(=O)Nc3cc(OC)cc(C(=O)Nc4cccc(C(F)(F)F)c4)c3)[nH]n2)cc1	n	n	n	n	n	n	x
COc1ccccc1C1=NOC(C)(c2nnc(-c3cccc(Cl)c3)o2)C1 (stereo not given)	n	n	n	n	n	n	x
CCOC(=O)c1c[nH]n2c(=S)ncnc12	n	n	n	n	x	n	x
CN(C)CCCN(C(=O)c1ccc(C(=O)c2ccccc2)cc1)c1nc2cc3c(cc2s1)OCO3	n	n	n	n	n	86	90
CCOC(=O)N1CCN(C2=C(NS(=O)(=O)c3ccccc3)C(=O)c3ccccc3C2=O)CC1	n	n	n	n	n	n	x
O=c1[nH]c(CN2CCN(S(=O)(=O)/C=C/c3ccccc3)CC2)nc2ccccc12	n	n	n	n	n	n	x
CC(=O)Nc1ccc(S(=O)(=O)N(Cc2ccco2)Cc2cc3ccccc3[nH]c2=O)cc1	n	n	n	n	n	60	55
Cc1cc(C)cc(C(=O)NCC(=O)OCC(=O)NC2CCCc3ccccc32)c1 (stereo not given)	n	n	n	n	n	n	x
CC(C)(C)c1ccc(CN2N=Nc3ccccc3S2(=O)=O)cc1	n	n	n	n	n	94	55
O=C(Nc1ccc2oc(-c3cccnc3)nc2c1)c1ccc(Br)o1	n	n	n	n	n	n	x
CCn1c(O)c(/C=N/N=C2CCCCC2)c2cc(C3=NNC(=O)CC3)ccc21	n	n	n	n	n	n	x
O=C(CCN1C(=O)/C(=C/c2ccccc2Cl)SC1=S)Nc1ccccc1C(=O)O	n	n	n	n	n	n	x
CC1=CC(C)[C@H](/C=N/n2c(=O)[nH]c3c([nH]c4ccc(Br)cc43)c2=O)C(C)C1 (stereo not given in full)	n	n	n	n	n	93.2	54.7
O=C(CN1CCN(Cc2ccccc2Cl)CC1)N=Nc1c(O)[nH]c2ccccc12	n	n	n	n	n	54.3	48.0
CC1CCCCN1C(=O)CSc1nnc2c(n1)[nH]c1ccc(F)cc12 (stereo not given)	n	n	n	n	n	n	x
CCN(CC)CCCNc1nc2ccccc2c2nc(-c3ccncc3)nn12	n	n	n	n	n	n	x
N/C(=N\OC(=O)c1ccc(Cl)cc1Cl)c1ccccn1	n	n	-68	n	n	68	n
SMILES	HIF-2a block	CF NFkB block	KKLEB tox	ABHD5 PLIN5 PPI	MITF TRPM1 inh	Peg3 prom inh-1	Peg3 prom inh-2
CCOc1cc(C(=O)N(C)CC(=O)Nc2cccc(F)c2)ccc1OCC(=O)N1CCOCC1	n	n	n	n	n	n	x
COc1ccc(CNn2c(-c3cccc(C)c3)nc3ccccc3c2=O)cc1OC	n	n	n	n	n	57	n
N/C(=N\OC(=O)c1ccc(Cl)cc1[N+](=O)[O-])c1ccccn1	n	n	n	n	n	n	x
O=C(O)c1ccc2c(c1)OCCO2	n	n	n	n	n	n	x
COC(=O)c1c(C)oc2ccc(N(C(C)=O)S(=O)(=O)c3ccccc3)cc12	n	n	n	n	n	n	x
Cc1ccc(Sc2ncnc(N)c2[N+](=O)[O-])cc1	n	n	n	n	n	n	x
COCCNC(=O)/C(C#N)=C/C=C/c1ccccc1[N+](=O)[O-]	n	n	n	n	n	53	n
CC(NS(=O)(=O)OCC(Cl)(Cl)Cl)c1ccc(C(C)(C)C)cc1 (stereo not given)	n	n	n	n	n	56	49
Cc1ccc(/C=C/C(=O)Nc2cccnc2)o1	n	n	n	n	n	n	x
COc1cc2ccccc2cc1C(=O)N(CCN(C)C)c1nc2c(OC)ccc(OC)c2s1	n	n	n	n	n	66	67
Cc1nn(-c2nc3ccccc3[nH]2)c(=O)c2ccccc12	95.4	n	-77.9	n	96.1	104.1	98.7
CCc1ccccc1N(CC)C(=O)C1CCN(c2ncnc3c2nc2n3CCCCC2)CC1	n	n	n	n	n	56.0	n
Clc1ccc(CN2CCc3c([nH]c4ccccc34)C2)cc1Cl	n	n	n	n	n	81	n
CC(=O)Nc1ccc(S(=O)(=O)N(Cc2cccnc2)Cc2cc3ccccc3[nH]c2=O)cc1	n	81	n	n	n	56	46
CCN(CC)CCSc1nnc2c3cc(C)ccc3n(Cc3ccccc3)c2n1	n	n	n	n	x	64	46
CCOC(=O)C1(C)CCN1C(=O)c1ccc(C#N)cc1 (stereo not given)	n	n	n	n	x	n	x
Cc1cc(C(=O)CN2C(=O)c3ccccc3S2(=O)=O)c(C)n1-c1ccccc1	86.5	n	n	n	81.2	92.7	93.3
Cc1c(CCOC(=O)CC23CC4CC(CC(C4)C2)C3)sc[n+]1Cc1ccccc1	n	n	n	n	n	n	x
Cc1ccc2nc(N(CCCN(C)C)C(=O)c3ccc4c(c3)CCCC4)sc2c1	n	n	n	22	u	108	98
Cn1cc(CN2CCCC(C(=O)Nc3ccc(-c4cccc(F)c4)cc3)C2)cn1 (stereo not given)	n	n	n	n	n	52.6	76.6
CCN(Cc1ccccc1)S(=O)(=O)c1ccc(C(=O)N(CCCN(C)C)c2nc3cc4c(cc3s2)OCCO4)cc1	n	n	n	n	n	53	72

Bioassay records from PubChem.
